According to the supplement of paper PMC11732987, “Enantioselective OTUD7B fragment discovery through chemoproteomics screening and high-throughput optimisation” (Communications Chemistry, 2025):

Tests used:
Assay in all cases: log2 ratio of Biotin-Ahx-Ub-VS probe labelling (fragment/DMSO); higher = less target engagement (more negative = stronger competition), active = hit call of the paper (q ≤ 0.05, log2 ratio ≤ -1)
Conditions in all cases: compound concentration: 200 uM; treatment time: 3 h
[1] = molecular target: T1, OTUD6B (UniProt Q8N6M0)
T1 sequence (whole entry): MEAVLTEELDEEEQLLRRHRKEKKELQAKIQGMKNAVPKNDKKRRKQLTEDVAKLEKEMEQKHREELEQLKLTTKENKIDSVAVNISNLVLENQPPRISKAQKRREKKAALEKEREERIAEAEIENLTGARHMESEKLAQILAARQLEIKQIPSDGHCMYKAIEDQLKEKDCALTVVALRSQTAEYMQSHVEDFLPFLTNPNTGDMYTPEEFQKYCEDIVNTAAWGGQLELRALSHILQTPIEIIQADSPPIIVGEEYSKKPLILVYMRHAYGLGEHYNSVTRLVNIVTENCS
Procedure, shortened: (§1)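 Average log2 ratios of fragment over vehicle were obtained by unpaired t-test from global-median-normalised Spectronaut label-free quantities. Proteins with ≥2 unique peptides were included. HEK293T lysate (495 µg per sample) was treated in triplicate with fragment at 200 µM or vehicle for 3 h, then with Biotin-Ahx-Ub-VS at 0.5 µM final for 1 h, and labelled DUBs were NeutrAvidin-enriched and run by diaPASEF LC-MS/MS.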

[2] = molecular target: T2, OTUD7B (UniProt Q6GQQ9)
T2 sequence (whole entry): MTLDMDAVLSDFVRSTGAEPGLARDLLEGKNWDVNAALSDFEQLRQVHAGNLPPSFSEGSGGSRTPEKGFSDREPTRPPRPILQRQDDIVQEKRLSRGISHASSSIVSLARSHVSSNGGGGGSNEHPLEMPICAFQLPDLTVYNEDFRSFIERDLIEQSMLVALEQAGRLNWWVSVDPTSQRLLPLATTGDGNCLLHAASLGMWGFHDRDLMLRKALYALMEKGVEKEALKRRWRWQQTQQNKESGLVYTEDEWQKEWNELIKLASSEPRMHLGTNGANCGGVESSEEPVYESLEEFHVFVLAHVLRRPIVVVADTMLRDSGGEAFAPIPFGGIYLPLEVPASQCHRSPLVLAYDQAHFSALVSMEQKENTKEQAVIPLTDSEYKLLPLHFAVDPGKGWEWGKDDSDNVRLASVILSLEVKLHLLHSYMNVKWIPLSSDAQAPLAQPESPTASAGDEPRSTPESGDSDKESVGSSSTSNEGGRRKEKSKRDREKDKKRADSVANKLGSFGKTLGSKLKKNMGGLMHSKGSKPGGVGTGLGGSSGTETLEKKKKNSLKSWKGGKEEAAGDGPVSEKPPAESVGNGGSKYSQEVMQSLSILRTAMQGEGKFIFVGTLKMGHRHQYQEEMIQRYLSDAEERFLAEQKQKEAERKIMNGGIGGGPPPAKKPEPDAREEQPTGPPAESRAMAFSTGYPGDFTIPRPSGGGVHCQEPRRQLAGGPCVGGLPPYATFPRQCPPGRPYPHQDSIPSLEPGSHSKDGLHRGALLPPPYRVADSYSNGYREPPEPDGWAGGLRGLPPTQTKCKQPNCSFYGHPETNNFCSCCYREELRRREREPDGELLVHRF
Procedure, shortened: as §1

[3] = molecular target: PRPF8 (UniProt Q6P2Q9)
Procedure, shortened: as §1

[4] = molecular target: T3, PSMD7 (UniProt P51665)
T3 sequence (whole entry): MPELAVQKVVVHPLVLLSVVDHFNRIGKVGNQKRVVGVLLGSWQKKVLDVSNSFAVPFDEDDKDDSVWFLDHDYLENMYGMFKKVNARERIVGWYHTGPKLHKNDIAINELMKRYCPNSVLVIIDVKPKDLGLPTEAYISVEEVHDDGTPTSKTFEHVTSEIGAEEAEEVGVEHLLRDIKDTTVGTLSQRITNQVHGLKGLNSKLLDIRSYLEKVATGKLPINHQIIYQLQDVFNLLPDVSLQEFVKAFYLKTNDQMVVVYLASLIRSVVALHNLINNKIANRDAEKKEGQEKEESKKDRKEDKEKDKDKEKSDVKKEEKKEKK
Procedure, shortened: as §1

[5] = molecular target: UCHL1 (UniProt P09936)
Procedure, shortened: as §1

[6] = molecular target: T4, UCHL3 (UniProt P15374)
T4 sequence (whole entry): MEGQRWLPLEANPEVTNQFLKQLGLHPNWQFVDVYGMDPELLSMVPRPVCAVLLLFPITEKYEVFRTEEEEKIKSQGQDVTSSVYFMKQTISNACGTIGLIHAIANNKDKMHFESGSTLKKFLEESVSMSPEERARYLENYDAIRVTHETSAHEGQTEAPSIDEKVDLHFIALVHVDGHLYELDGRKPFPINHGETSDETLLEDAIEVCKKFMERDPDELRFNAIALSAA
Procedure, shortened: as §1

[7] = molecular target: T5, UCHL5 (UniProt Q9Y5K5)
T5 sequence (whole entry): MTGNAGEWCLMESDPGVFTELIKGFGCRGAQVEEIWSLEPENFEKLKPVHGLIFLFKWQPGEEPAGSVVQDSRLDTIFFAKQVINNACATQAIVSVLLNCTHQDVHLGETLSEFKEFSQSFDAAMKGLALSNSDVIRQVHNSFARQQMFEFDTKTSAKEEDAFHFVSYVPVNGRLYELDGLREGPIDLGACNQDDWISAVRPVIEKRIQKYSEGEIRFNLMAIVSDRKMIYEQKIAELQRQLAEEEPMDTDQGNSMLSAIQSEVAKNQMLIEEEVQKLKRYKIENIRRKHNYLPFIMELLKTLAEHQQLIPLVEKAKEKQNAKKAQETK
Procedure, shortened: as §1

[8] = molecular target: USP10 (UniProt Q14694)
Procedure, shortened: as §1

[9] = molecular target: T6, USP15 (UniProt Q9Y4E8)
T6 sequence (whole entry): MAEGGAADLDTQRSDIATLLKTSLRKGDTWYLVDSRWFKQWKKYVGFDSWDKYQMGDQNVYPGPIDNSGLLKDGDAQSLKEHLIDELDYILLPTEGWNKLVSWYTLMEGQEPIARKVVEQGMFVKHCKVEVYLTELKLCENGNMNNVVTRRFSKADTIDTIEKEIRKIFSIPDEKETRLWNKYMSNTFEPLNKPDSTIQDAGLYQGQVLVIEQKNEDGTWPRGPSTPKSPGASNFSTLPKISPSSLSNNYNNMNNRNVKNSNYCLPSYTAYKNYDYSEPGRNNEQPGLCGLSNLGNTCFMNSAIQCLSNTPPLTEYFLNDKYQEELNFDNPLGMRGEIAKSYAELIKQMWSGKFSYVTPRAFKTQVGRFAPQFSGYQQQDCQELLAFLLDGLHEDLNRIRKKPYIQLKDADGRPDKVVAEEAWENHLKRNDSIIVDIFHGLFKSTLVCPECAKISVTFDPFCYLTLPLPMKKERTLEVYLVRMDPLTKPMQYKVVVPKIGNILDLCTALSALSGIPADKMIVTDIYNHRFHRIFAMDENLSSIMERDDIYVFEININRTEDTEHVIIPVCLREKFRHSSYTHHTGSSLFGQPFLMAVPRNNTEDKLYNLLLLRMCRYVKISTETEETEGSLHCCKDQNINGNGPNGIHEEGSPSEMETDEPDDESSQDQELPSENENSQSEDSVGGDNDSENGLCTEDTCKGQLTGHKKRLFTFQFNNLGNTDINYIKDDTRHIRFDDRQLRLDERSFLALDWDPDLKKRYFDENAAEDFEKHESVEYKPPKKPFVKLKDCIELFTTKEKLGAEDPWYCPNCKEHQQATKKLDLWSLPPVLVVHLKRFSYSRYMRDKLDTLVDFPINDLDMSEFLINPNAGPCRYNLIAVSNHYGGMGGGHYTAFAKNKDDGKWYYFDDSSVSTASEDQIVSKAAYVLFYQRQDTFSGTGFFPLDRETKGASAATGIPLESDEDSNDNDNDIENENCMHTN
Procedure, shortened: as §1

[10] = molecular target: USP16 (UniProt Q9Y5T5)
Procedure, shortened: as §1

Measured: log2 ratio of Biotin-Ahx-Ub-VS probe labelling

Chain of USP10 (Q14694 whole entry): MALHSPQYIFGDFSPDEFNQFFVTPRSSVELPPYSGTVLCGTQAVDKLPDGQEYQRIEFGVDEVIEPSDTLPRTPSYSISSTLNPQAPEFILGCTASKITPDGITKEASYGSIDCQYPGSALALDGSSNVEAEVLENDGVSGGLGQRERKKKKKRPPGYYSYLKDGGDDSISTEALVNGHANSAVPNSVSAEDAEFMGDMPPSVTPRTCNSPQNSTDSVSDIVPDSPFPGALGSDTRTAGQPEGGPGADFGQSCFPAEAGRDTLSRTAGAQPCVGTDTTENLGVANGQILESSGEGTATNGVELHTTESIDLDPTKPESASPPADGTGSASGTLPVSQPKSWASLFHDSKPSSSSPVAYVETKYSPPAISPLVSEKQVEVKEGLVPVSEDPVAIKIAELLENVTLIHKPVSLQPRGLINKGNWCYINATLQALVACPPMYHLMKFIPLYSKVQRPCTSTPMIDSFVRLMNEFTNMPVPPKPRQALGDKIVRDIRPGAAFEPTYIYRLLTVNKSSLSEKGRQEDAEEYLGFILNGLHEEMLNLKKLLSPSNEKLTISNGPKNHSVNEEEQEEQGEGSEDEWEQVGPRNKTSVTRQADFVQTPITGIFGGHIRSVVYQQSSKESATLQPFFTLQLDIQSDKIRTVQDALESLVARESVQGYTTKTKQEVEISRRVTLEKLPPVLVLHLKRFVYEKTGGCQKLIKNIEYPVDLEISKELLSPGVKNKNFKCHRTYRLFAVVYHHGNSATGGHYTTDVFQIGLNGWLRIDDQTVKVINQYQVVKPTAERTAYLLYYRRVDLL
Chain of UCHL1 (P09936 whole entry, looked up): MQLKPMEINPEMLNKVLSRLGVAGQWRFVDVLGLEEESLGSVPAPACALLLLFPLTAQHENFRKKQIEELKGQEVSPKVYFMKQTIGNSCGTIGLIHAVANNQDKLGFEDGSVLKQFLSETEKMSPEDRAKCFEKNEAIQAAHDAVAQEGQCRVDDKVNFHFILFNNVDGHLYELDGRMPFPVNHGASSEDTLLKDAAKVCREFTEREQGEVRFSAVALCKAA
Chain of USP16 (Q9Y5T5 whole entry, looked up): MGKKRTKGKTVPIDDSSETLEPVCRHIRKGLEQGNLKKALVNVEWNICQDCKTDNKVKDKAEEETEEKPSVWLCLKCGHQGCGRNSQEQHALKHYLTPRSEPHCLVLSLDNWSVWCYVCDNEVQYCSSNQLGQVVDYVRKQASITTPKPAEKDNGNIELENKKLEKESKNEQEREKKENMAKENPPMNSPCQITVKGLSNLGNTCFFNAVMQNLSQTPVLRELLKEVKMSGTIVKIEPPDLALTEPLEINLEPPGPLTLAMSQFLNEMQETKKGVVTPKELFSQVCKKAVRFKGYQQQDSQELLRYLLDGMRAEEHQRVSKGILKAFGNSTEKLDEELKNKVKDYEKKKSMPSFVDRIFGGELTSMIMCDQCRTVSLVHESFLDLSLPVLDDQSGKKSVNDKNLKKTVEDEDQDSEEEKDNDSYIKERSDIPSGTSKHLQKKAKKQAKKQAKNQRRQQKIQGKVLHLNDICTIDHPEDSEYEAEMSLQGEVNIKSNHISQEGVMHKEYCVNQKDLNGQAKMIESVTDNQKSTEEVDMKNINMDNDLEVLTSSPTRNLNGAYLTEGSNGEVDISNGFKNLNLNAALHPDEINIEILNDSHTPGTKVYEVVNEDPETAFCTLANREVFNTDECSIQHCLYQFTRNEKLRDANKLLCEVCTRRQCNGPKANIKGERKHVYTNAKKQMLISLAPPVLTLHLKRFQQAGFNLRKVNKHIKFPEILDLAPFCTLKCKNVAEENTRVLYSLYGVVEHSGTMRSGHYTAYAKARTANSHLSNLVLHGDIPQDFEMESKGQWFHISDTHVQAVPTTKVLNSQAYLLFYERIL

Cc1ccc(C)c(Oc2ccc(CNC(=O)CCl)cn2)c1.Cl
inactive: [1] -0.139 | [3] -0.126 | [4] -0.306 | [7] -0.435 | [8] -0.166 | [9] -0.359 | [10] -0.0509
active: [2] -1.04 | [5] -1.3 | [6] -1.04
